About 2,000 (36%) of roughly 5,500 compounds were called active. Another 18% or so got no clear call; they are omitted. Rule as the data show it: active = normalized growth mostly below about 0.91 (no sharp cut-off); inconclusive = no clear call, values can overlap the other calls; inactive = mostly above about 0.92. The list shows a part of the results.
Assay: chemical genetic growth profiling, strain panel (AID 1159580);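 also: tested at 20 µM; growth read once vehicle control cultures reached saturation at 30 °C; 1 = growth at the plate median or of vehicle wells; lower values mean less growth of the strain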
Settings: growth OD

Measured: normalized growth

CCN(CC)C(=O)N1CCN(C)CC1
inactive: S. cerevisiae deletion strains, locus YJR075W, strain HOC1, active compounds read low 1.03 | S. cerevisiae deletion strains, locus YKL009W, strain mrt4, active compounds read low 0.989 | S. cerevisiae deletion strains, locus YKL068W, active compounds read low 1 | S. cerevisiae deletion strains, locus YKL085W, strain MDH1 (second series), active compounds read low 1.04 | S. cerevisiae deletion strains, locus YKL085W, strain MDH1, active compounds read low 1.04 | S. cerevisiae deletion strains, locus YKL160W, strain elf1, active compounds read low 0.975 | S. cerevisiae deletion strains, locus YKR001C, strain vps1, active compounds read low 1.01 | S. cerevisiae deletion strains, locus YKR026C, strain gcn3, active compounds read low 0.965 | S. cerevisiae deletion strains, locus YKR091W, strain srl3, active compounds read low 0.949 | S. cerevisiae deletion strains, locus YLL001W, strain dnm1, active compounds read low 0.997 | S. cerevisiae deletion strains, locus YLL026W, active compounds read low 0.974 | S. cerevisiae deletion strains, locus YLL041C, strain sdh2, active compounds read low 0.994 | S. cerevisiae deletion strains, locus YLR027C, strain aat2, active compounds read low 0.964 | S. cerevisiae deletion strains, locus YLR039C, strain RIC1, active compounds read low 0.975 | S. cerevisiae deletion strains, locus YLR058C, strain SHM2, active compounds read low 1.02 | S. cerevisiae deletion strains, locus YLR102C, strain apc9, active compounds read low 0.993 | S. cerevisiae deletion strains, locus YLR113W, strain HOG1, active compounds read low 1 | S. cerevisiae deletion strains, locus YLR221C, strain rsa3, active compounds read low 0.963 | S. cerevisiae deletion strains, locus YLR258W, strain gsy2, active compounds read low 0.981 | S. cerevisiae deletion strains, locus YLR262C, strain YPT6 (second series), active compounds read low 0.967 | S. cerevisiae deletion strains, locus YLR262C, strain YPT6, active compounds read low 0.976 | S. cerevisiae deletion strains, locus YLR268W, strain sec22, active compounds read low 1.01 | S. cerevisiae deletion strains, locus YLR320W, strain mms22, active compounds read low 0.974 | S. cerevisiae deletion strains, locus YLR330W, strain CHS5, active compounds read low 1.01 | S. cerevisiae deletion strains, locus YLR342W, strain FKS1 (second series), active compounds read low 1.03 | S. cerevisiae deletion strains, locus YLR342W, strain FKS1, active compounds read low 0.98 | S. cerevisiae deletion strains, locus YLR357W, strain rsc2, active compounds read low 0.937 | S. cerevisiae deletion strains, locus YLR370C, strain arc18, active compounds read low 0.97 | S. cerevisiae deletion strains, locus YLR371W, strain rom2, active compounds read low 0.99 | S. cerevisiae deletion strains, locus YLR384C, strain iki3, active compounds read low 0.989 | S. cerevisiae deletion strains, locus YLR418C, strain cdc73, active compounds read low 0.947 | S. cerevisiae deletion strains, locus YML016C, strain PPZ1, active compounds read low 1.01 | S. cerevisiae deletion strains, locus YML032C, strain rad52, active compounds read low 0.995 | S. cerevisiae deletion strains, locus YML120C, strain ndi1, active compounds read low 0.961 | S. cerevisiae deletion strains, locus YML124C, strain tub3, active compounds read low 0.99 | S. cerevisiae deletion strains, locus YMR058W, strain fet3, active compounds read low 0.979 | S. cerevisiae deletion strains, locus YMR078C, strain ctf18, active compounds read low 0.993 | S. cerevisiae deletion strains, locus YMR125W, strain sto1, active compounds read low 0.973 | S. cerevisiae deletion strains, locus YMR129W, active compounds read low 0.964 | S. cerevisiae deletion strains, locus YMR205C, strain PFK2, active compounds read low 0.97 | S. cerevisiae deletion strains, locus YMR223W, strain ubp8, active compounds read low 0.993 | S. cerevisiae deletion strains, locus YMR231W, strain pep5, active compounds read low 0.981 | S. cerevisiae deletion strains, locus YMR263W, strain SAP30, active compounds read low 1.02 | S. cerevisiae deletion strains, locus YMR307W, strain GAS1, active compounds read low 0.999 | S. cerevisiae deletion strains, locus YNL067W, strain RPL9B, active compounds read low 1 | S. cerevisiae deletion strains, locus YNL071W, strain lat1, active compounds read low 0.964 | S. cerevisiae deletion strains, locus YNL128W, strain TEP1, active compounds read low 1.02 | S. cerevisiae deletion strains, locus YNL153C, strain GIM3, active compounds read low 1.01 | S. cerevisiae deletion strains, locus YNL183C, strain NPR1, active compounds read low 0.986 | S. cerevisiae deletion strains, locus YNL209W, strain ssb2, active compounds read low 0.969 | S. cerevisiae deletion strains, locus YNL233W, strain BNI4, active compounds read low 1.01 | S. cerevisiae deletion strains, locus YNL248C, strain rpa49, active compounds read low 0.888 | S. cerevisiae deletion strains, locus YNL250W, strain rad50, active compounds read low 1.01 | S. cerevisiae deletion strains, locus YNL271C, strain bni1, active compounds read low 1 | S. cerevisiae deletion strains, locus YNL298W, strain CLA4, active compounds read low 1.03 | S. cerevisiae deletion strains, locus YNL307C, strain MCK1, active compounds read low 1 | S. cerevisiae deletion strains, locus YNL322C, strain KRE1 (second series), active compounds read low 0.979 | S. cerevisiae deletion strains, locus YNR049C, strain mso1, active compounds read low 0.942 | S. cerevisiae deletion strains, locus YNR052C, strain pop2, active compounds read low 1 | S. cerevisiae deletion strains, locus YOL006C, strain TOP1, active compounds read low 1.03 | S. cerevisiae deletion strains, locus YOL012C, strain htz1 0.747 | S. cerevisiae deletion strains, locus YOL147C, strain pex11, active compounds read low 0.986 | S. cerevisiae deletion strains, locus YOR001W, strain rrp6, active compounds read low 0.976 | S. cerevisiae deletion strains, locus YOR061W, strain CKA2, active compounds read low 1.02 | S. cerevisiae deletion strains, locus YOR069W, strain VPS5, active compounds read low 1.01 | S. cerevisiae deletion strains, locus YOR070C, strain gyp1, active compounds read low 0.994 | S. cerevisiae deletion strains, locus YOR080W, strain dia2, active compounds read low 0.985 | S. cerevisiae deletion strains, locus YOR083W, strain WHI5, active compounds read low 0.995 | S. cerevisiae deletion strains, locus YOR106W, strain vam3, active compounds read low 0.976 | S. cerevisiae deletion strains, locus YOR136W, strain idh2, active compounds read low 0.991 | S. cerevisiae deletion strains, locus YOR144C, strain elg1, active compounds read low 1 | S. cerevisiae deletion strains, locus YOR184W, strain ser1, active compounds read low 1.02 | S. cerevisiae deletion strains, locus YOR231W, strain MKK1, active compounds read low 1.02 | S. cerevisiae deletion strains, locus YOR265W, strain rbl2, active compounds read low 0.989 | S. cerevisiae deletion strains, locus YOR270C, strain vph1, active compounds read low 0.965 | S. cerevisiae deletion strains, locus YOR290C, strain snf2, active compounds read low 0.966 | S. cerevisiae deletion strains, locus YOR316C, strain cot1, active compounds read low 1 | S. cerevisiae deletion strains, locus YPL051W, strain arl3, active compounds read low 1 | S. cerevisiae deletion strains, locus YPL078C, strain atp4, active compounds read low 0.973 | S. cerevisiae deletion strains, locus YPL106C, strain sse1, active compounds read low 0.898 | S. cerevisiae deletion strains, locus YPL240C, strain hsp82, active compounds read low 0.974 | S. cerevisiae deletion strains, locus YPL241C, strain CIN2, active compounds read low 1 | S. cerevisiae deletion strains, locus YPL256C, strain CLN2, active compounds read low 1.04 | S. cerevisiae deletion strains, locus YPR119W, strain clb2, active compounds read low 0.998 | S. cerevisiae deletion strains, locus YPR141C, strain kar3, active compounds read low 0.981 | S. cerevisiae deletion strains, locus YPR163C, strain tif3, active compounds read low 1 | S. cerevisiae deletion strains, locus YPR167C, strain met16, active compounds read low 0.996 | S. cerevisiae deletion strains, strain wtn01, active compounds read low 1.01 | S. cerevisiae strains, strain wild type, active compounds read low 1.01
